# Activity calls are given as the source filed them.
# What was measured:
# [1] = system: PRMT1 (protein arginine N-methyltransferase 1); experiment: PRMT1 binders on small-molecule microarrays, primary screen, biochemical, small-molecule microarray, 635 nm fluorescence (AID 1088); conditions: small-molecule microarray binding, higher = more signal;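 also: binding of Prmt1 protein to compounds spotted on small-molecule microarray slides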
# [2] = yeast growth modulation, basal conditions, primary screen, YJM789 clinical isolate, OD600, 24 h (AID 1089);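 also: growth of clinical yeast isolate S. cerevisiae YJM 789 seeded 1000 cells per well; test concentration not given here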; conditions: S. cerevisiae YJM789 growth, higher = more signal, called active from +8 up or from −8 down
# [3] = fission yeast growth modulation, primary screen, strain 972, OD600, 24 h, no modulator (AID 1090);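 also: basal condition with compound alone and no growth modifier present; test concentration not given here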; conditions: S. pombe 972 growth, higher = more signal, called active from +8 up or from −8 down
# [4] = S. cerevisiae growth modulation with rapamycin, primary screen, strain BY4716, OD600, 96 h (AID 1091); conditions: higher = more signal, called active from +8 up or from −8 down; also: test concentration not given here
# [5] = molecular target: Torsin-1A-interacting protein 2 (Homo sapiens) (UniProt Q8NFQ8); experiment: LULL1 binders on small-molecule microarray, primary screen, cell lysate, human LULL1 lysate, 635/667 nm fluorescence (AID 1092); conditions: hLULL1 lysate binding, 635 nm fluorescence, higher = more signal;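 also: probe is lysate of COS7 cells overexpressing human LULL1; score merges per-feature 667 nm fluorescence with signal-to-noise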
# Torsin-1A-interacting protein 2 (Homo sapiens), sequence (Q8NFQ8 whole entry, looked up): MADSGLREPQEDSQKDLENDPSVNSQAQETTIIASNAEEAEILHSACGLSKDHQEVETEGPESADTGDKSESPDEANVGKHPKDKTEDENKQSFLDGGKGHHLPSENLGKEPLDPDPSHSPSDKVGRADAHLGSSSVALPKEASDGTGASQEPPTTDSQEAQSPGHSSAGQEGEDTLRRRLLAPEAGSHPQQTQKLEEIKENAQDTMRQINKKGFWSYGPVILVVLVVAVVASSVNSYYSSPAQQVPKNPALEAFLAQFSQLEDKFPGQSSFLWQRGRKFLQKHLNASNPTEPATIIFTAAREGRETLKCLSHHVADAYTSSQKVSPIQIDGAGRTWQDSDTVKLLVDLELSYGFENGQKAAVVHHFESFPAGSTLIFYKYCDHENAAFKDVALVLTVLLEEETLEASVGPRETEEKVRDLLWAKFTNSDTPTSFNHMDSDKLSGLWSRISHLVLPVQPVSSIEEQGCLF
# [6] = E. coli growth modulation, two-sided OD650, primary screen, E. coli filamentation project, strain DRC41, 24 h (AID 1093); conditions: OD650, 24 h, higher = more signal, called active from +8 up or from −8 down;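 also: MC1000 strain lacking acrAB efflux and sulA so SOS filamentation is blocked; test concentration not given here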
# [7] = small-molecule microarray binders of probe aLefty2, primary screen, biochemical, biotinylated probe, 635/667 nm fluorescence (AID 1094); conditions: higher = more signal;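 also: score merges spot fluorescence near 667 nm with spot signal-to-noise ratio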
# [8] = system: Noggin (protein binding on small-molecule microarray); experiment: Noggin binders on small-molecule microarray, primary screen, biochemical, 635/667 nm fluorescence (AID 1095); conditions: 635 nm fluorescence, higher = more signal;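 also: score merges 667 nm feature fluorescence with signal to noise over triplicate slides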
# [9] = molecular target: Neurogenic locus notch homolog protein 3 (Homo sapiens) (UniProt Q9UM47); experiment: NOTCH3 binders on small-molecule microarray, primary screen, biochemical, 635/667 nm fluorescence (AID 1096); conditions: NOTCH3 binding, 635 nm fluorescence, higher = more signal
# Neurogenic locus notch homolog protein 3 (Homo sapiens), sequence (Q9UM47 whole entry, looked up): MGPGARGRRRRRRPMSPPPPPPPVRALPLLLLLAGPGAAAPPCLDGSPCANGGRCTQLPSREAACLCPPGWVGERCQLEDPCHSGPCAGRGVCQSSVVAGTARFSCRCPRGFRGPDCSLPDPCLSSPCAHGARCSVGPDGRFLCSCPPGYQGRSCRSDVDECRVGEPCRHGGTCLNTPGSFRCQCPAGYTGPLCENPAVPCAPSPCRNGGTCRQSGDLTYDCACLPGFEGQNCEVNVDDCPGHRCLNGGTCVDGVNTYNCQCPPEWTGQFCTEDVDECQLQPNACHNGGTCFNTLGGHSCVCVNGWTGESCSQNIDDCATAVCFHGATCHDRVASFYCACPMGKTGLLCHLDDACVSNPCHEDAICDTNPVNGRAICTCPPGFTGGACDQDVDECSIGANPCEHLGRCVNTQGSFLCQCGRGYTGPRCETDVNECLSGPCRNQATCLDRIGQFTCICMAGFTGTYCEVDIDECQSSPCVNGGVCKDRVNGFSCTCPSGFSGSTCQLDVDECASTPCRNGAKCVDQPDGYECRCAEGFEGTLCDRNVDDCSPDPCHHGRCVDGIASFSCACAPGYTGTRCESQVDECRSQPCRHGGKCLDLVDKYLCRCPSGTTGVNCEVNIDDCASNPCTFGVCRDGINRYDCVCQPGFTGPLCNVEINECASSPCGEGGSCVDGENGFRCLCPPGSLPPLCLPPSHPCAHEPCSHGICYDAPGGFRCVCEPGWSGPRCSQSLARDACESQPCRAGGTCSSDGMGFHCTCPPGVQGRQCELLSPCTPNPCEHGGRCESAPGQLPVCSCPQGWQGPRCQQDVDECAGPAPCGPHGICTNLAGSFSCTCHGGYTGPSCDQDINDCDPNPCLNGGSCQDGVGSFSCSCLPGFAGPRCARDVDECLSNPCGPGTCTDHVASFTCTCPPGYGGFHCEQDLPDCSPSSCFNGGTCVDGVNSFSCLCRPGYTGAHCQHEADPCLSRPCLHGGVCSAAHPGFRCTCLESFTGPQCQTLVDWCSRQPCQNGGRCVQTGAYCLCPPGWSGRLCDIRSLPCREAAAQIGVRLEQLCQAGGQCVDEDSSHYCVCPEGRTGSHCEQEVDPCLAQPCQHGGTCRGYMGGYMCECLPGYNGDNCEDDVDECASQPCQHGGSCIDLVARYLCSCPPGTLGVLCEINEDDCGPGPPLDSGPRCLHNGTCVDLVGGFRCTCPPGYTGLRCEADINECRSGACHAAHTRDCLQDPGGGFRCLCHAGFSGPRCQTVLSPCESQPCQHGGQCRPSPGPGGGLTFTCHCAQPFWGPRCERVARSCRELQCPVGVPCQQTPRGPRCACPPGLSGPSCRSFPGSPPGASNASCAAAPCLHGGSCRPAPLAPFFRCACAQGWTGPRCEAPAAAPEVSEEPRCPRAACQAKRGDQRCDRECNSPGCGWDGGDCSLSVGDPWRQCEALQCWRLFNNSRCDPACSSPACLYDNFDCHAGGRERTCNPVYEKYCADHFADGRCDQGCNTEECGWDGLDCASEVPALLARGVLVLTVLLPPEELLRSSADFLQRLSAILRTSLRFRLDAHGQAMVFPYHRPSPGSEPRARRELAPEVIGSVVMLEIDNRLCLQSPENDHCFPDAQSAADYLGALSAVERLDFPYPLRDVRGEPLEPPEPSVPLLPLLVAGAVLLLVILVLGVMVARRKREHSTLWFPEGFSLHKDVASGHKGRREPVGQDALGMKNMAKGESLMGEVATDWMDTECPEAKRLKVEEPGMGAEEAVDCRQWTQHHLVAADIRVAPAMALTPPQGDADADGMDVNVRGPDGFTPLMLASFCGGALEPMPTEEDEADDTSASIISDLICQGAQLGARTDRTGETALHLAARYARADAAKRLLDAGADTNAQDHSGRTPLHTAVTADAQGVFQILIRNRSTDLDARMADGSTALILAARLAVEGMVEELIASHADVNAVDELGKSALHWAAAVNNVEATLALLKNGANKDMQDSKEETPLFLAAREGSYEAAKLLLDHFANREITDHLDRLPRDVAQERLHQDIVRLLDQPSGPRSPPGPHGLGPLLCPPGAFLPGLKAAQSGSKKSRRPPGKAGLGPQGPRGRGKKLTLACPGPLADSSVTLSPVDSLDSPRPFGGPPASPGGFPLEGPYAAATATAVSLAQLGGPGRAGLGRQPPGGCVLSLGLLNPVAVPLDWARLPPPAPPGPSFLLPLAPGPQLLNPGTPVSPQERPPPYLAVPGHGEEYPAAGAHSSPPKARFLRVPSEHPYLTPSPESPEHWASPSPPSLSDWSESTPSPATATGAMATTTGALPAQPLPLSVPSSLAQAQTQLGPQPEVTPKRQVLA
# [10] = small-molecule microarray binders of probe aEGFR, primary screen, biochemical, biotinylated probe, 635/667 nm fluorescence (AID 1097); conditions: higher = more signal;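 also: probe is a biotinylated anti-EGFR antibody binding compounds printed on slides; score combines fluorescence near 667 nm and signal to noise of each spot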
# [11] = system: Plasmodium falciparum Sir2 (PF13_0152, Sir2A); experiment: pfSir2 binders on small-molecule microarrays, primary screen, biochemical, small-molecule microarray, 635 nm fluorescence (AID 1098); conditions: small-molecule microarray binding, fluorescence 635 nm; higher = more signal;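 also: score merges spot fluorescence intensity with its signal-to-noise ratio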
# [12] = small-molecule microarray binders of probe aDKK1, primary screen, biochemical, biotinylated probe, 635/667 nm fluorescence (AID 1099); conditions: higher = more signal;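 also: score merges 667nm spot fluorescence with signal to noise across triplicate slides; reference of the scale not given here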
# [13] = small-molecule microarray binders of probe aCHRDL2, primary screen, biochemical, biotinylated probe, 635/667 nm fluorescence (AID 1100); conditions: higher = more signal
# [14] = splicing luciferase reporter signal modulators, primary screen, spliceosome inhibition project, cell-based, HEK293, splice +/- reporter (AID 1101); conditions: luminescence, 24 h, higher = more signal, called active from +8 up or from −8 down;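 also: HEK293 cells carrying a splicing-competent luciferase reporter gene; test concentration not given here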
# [15] = molecular target: Fibroblast growth factor 10 (Homo sapiens) (UniProt O15520); experiment: FGF10 binders on small-molecule microarrays, primary screen, biochemical, small-molecule microarray, 635 nm fluorescence (AID 1102); conditions: FGF10 binding, fluorescence 635 nm, higher = more signal
# Fibroblast growth factor 10 (Homo sapiens), sequence (O15520 whole entry, looked up): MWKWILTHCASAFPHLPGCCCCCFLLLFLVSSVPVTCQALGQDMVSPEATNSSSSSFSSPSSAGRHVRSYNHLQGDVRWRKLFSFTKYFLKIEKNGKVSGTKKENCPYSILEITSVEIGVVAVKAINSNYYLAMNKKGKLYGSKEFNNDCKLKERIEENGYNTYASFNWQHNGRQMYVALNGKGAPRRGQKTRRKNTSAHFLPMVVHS
# [16] = system: glycogen synthase kinase-3 (GSK3A per assay name; protocol says GSK3B); experiment: GSK3 binders on small-molecule microarrays, primary screen, biochemical, small-molecule microarray, 635 nm fluorescence, GSK3A (AID 1103); conditions: small-molecule microarray binding, fluorescence 635 nm; higher = more signal; also: the record names both GSK3A and GSK3B
# [17] = molecular target: Epidermal growth factor receptor (Homo sapiens) (UniProt P00533); experiment: EGFR binders on small-molecule microarrays, primary screen, biochemical, small-molecule microarray, 635 nm fluorescence (AID 1104); conditions: EGFR binding, higher = more signal;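 also: score merges 667 nm emission intensity with spot signal to noise over triplicate slides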
# Epidermal growth factor receptor (Homo sapiens), sequence (P00533 whole entry, looked up): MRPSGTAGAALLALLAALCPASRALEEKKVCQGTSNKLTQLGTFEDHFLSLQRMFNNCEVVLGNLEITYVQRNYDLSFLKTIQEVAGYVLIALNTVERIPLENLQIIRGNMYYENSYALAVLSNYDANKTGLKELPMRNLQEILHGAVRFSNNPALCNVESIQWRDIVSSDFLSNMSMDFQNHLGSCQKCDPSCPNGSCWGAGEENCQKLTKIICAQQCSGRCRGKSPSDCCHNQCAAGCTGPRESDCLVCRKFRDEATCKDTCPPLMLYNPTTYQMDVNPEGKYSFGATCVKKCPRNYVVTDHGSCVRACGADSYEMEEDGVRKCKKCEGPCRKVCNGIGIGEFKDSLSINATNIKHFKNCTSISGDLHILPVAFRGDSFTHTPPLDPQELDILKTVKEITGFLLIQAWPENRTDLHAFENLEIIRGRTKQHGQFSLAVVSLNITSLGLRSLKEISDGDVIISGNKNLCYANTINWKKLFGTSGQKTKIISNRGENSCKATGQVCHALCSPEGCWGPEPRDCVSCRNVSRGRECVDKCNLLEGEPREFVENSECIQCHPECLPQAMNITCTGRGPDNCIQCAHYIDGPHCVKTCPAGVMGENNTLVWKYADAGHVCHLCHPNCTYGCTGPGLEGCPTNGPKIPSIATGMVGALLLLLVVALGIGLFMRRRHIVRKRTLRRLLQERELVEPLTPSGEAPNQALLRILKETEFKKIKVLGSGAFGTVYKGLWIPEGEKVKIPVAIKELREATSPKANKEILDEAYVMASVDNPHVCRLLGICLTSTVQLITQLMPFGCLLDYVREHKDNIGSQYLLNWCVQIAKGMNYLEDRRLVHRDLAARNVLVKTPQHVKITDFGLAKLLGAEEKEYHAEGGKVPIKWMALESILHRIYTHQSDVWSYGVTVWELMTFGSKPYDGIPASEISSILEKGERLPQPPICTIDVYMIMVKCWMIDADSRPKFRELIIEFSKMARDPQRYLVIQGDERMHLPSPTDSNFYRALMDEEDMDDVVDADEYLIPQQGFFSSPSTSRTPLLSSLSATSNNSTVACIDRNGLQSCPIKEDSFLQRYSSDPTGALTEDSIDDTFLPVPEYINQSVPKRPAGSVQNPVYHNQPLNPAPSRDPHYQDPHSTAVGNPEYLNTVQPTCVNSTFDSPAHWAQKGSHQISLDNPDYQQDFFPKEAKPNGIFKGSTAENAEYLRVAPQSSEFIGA
# [18] = molecular target: Follistatin-related protein 3 (Homo sapiens) (UniProt O95633); experiment: FSTL3 binders on small-molecule microarrays, primary screen, biochemical, small-molecule microarray, 635 nm fluorescence (AID 1105); conditions: FSTL3 binding, higher = more signal;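 also: score merges emission near 667 nm and signal to noise per printed spot across three slides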
# Follistatin-related protein 3 (Homo sapiens), sequence (O95633 whole entry, looked up): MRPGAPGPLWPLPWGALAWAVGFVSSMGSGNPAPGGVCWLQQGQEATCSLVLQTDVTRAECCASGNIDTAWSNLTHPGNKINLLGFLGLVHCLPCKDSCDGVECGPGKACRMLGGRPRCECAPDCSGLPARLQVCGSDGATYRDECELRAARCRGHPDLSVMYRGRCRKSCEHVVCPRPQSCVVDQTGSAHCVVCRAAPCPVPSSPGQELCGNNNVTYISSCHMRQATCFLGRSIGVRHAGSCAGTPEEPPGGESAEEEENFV
# [19] = molecular target: Dickkopf-related protein 1 (Homo sapiens) (UniProt O94907); experiment: DKK1 binders on small-molecule microarrays, primary screen, biochemical, small-molecule microarray, 635 nm fluorescence scan (AID 1106); conditions: DKK1 binding, higher = more signal;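 also: score merges emission near 667 nm with signal to noise over three replicate slides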
# Dickkopf-related protein 1 (Homo sapiens), sequence (O94907 whole entry, looked up): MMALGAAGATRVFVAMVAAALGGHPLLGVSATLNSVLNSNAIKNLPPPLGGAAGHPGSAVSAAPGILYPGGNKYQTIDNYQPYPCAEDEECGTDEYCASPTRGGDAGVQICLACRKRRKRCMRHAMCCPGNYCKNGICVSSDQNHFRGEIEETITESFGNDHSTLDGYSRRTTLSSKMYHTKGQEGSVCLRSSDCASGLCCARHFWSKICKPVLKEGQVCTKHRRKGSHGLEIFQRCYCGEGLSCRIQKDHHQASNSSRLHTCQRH
# [20] = system: Inhibin beta A chain (activin A); experiment: INHBA (activin A) binders on microarrays, primary screen, biochemical, small-molecule microarray, 635 nm fluorescence scan (AID 1107); conditions: small-molecule microarray binding, higher = more signal;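 also: mouse activin A protein probed at 4.33 µg/mL on printed slides; score merges bound-protein fluorescence near 667 nm with spot signal-to-noise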
smiles,measurement,setting,value
COC(=O)[C@H](Cc1ccc(O)cc1)N1CC2=CCCC=C[C@@H]2[C@H]1[C@H](O)Cc1ccccc1,composite z-score,[1],1.13
same,z-score,[2],-0.662 (inactive)
same,z-score,[3],-2.3 (inactive)
same,z-score,[4],-1.03 (inactive)
same,composite z-score,[5],0.616
same,z-score,[6],0.65 (inactive)
same,composite z-score,[7],-0.29
same,composite z-score,[8],0.191
same,composite z-score,[9],-0.0213
same,composite z-score,[10],-0.112
same,composite z-score,[11],0.751
same,composite z-score,[12],-0.301
same,composite z-score,[13],-0.538
same,z-score,[14],-1.07 (inactive)
same,composite z-score,[15],0.477
same,composite z-score,[16],-0.159
same,composite z-score,[17],0.72
same,composite z-score,[18],0.255
same,composite z-score,[19],0.0139
same,composite z-score,[20],0.493
CCOC(=O)C[C@H]1[C@H](OC(=O)c2ccc(-c3ccccc3)cc2)[C@@H](NC(=O)CC(C)C)c2cc(OCCCO)ccc2N1C(=O)Cc1ccc(OC)cc1,composite z-score,[1],0.403
same,z-score,[2],-1.15 (inactive)
same,z-score,[3],-0.218 (inactive)
same,z-score,[4],0.143 (inactive)
same,composite z-score,[5],0.734
same,z-score,[6],-1.1 (inactive)
same,composite z-score,[7],0.19
same,composite z-score,[8],-0.316
same,composite z-score,[9],-0.117
same,composite z-score,[10],-0.0084
same,composite z-score,[11],-0.146
same,composite z-score,[12],0.448
same,composite z-score,[13],0.624
same,z-score,[14],-0.463 (inactive)
same,composite z-score,[15],0.22
same,composite z-score,[16],0.0434
same,composite z-score,[17],-0.263
same,composite z-score,[18],-0.195
same,composite z-score,[19],-0.204
same,composite z-score,[20],-0.353
COc1ccc(C#Cc2ccc3c(c2)[C@]2(C(=O)N3)[C@H](C(=O)Nc3nc4ccccc4s3)[C@H]3C(=O)O[C@H](c4ccccc4)[C@H](c4ccccc4)N3[C@@H]2c2ccc(OCCO)cc2)cc1,composite z-score,[1],1.55
same,z-score,[2],3.16 (inactive)
same,z-score,[3],2.06 (inactive)
same,z-score,[4],1.64 (inactive)
same,composite z-score,[5],2.7
same,z-score,[6],0.361 (inactive)
same,composite z-score,[7],-0.0412
same,composite z-score,[8],0.994
same,composite z-score,[9],1.1
same,composite z-score,[10],0.123
same,composite z-score,[11],0.937
same,composite z-score,[12],0.72
same,composite z-score,[13],0.766
same,z-score,[14],-0.126 (inactive)
same,composite z-score,[15],1.17
same,composite z-score,[16],1.3
same,composite z-score,[17],0.209
same,composite z-score,[18],1.13
same,composite z-score,[19],0.629
same,composite z-score,[20],-0.37
CCOC(=O)C[C@H]1[C@H](OC(=O)c2ccc(-c3ccccc3)cc2)[C@@H](NC(=O)c2ccc3ccccc3c2)c2cc(OCCCO)ccc2N1C(=O)c1ccccc1,composite z-score,[1],0.712
same,z-score,[2],0.806 (inactive)
same,z-score,[3],1.17 (inactive)
same,z-score,[4],1.26 (inactive)
same,composite z-score,[5],1.69
same,z-score,[6],-1.1 (inactive)
same,composite z-score,[7],-0.141
same,composite z-score,[8],0.382
same,composite z-score,[9],0.842
same,composite z-score,[10],0.0914
same,composite z-score,[11],0.34
same,composite z-score,[12],-0.393
same,composite z-score,[13],0.211
same,z-score,[14],0.173 (inactive)
same,composite z-score,[15],1.28
same,composite z-score,[16],0.972
same,composite z-score,[17],0.514
same,composite z-score,[18],0.341
same,composite z-score,[19],-0.149
same,composite z-score,[20],-0.121
COCCCNC(=O)[C@@]1(Sc2ccc(C)cc2)CC(=O)N(C2CCCCC2)[C@@H]1c1ccc(CO)cc1I,composite z-score,[1],1.54
same,z-score,[2],-1.9 (inactive)
same,z-score,[3],-0.128 (inactive)
same,z-score,[4],0.0267 (inactive)
same,composite z-score,[5],2.81
same,z-score,[6],0.331 (inactive)
same,composite z-score,[7],-0.0333
same,composite z-score,[8],0.451
same,composite z-score,[9],1.04
same,composite z-score,[10],0.0944
same,composite z-score,[11],1.06
same,composite z-score,[12],0.79
same,composite z-score,[13],0.629
same,z-score,[14],-0.924 (inactive)
same,composite z-score,[15],1.01
same,composite z-score,[16],1.28
same,composite z-score,[17],0.549
same,composite z-score,[18],1.38
same,composite z-score,[19],0.216
same,composite z-score,[20],-0.148
COCC(=C=CC[C@@H](O)c1cccc(OCCO)c1)C[C@@H](O)COCc1ccccc1,composite z-score,[1],0.881
same,z-score,[2],-1.56 (inactive)
same,z-score,[3],-1.53 (inactive)
same,z-score,[4],-0.592 (inactive)
same,composite z-score,[5],3.81
same,z-score,[6],1.36 (inactive)
same,composite z-score,[7],0.217
same,composite z-score,[8],0.748
same,composite z-score,[9],0.0417
same,composite z-score,[10],0.19
same,composite z-score,[11],0.264
same,composite z-score,[12],0.613
same,composite z-score,[13],0.67
same,z-score,[14],-0.51 (inactive)
same,composite z-score,[15],1.4
same,composite z-score,[16],1.19
same,composite z-score,[17],-0.623
same,composite z-score,[18],0.416
same,composite z-score,[19],-0.267
same,composite z-score,[20],0.717
CCC[C@@H]1C=C(C(=O)OCC)[C@H](c2ccccc2)N1S(=O)(=O)c1ccc(C)cc1,composite z-score,[1],1.57
same,z-score,[2],0.73 (inactive)
same,z-score,[3],1.67 (inactive)
same,z-score,[4],1.7 (inactive)
same,composite z-score,[5],0.352
same,z-score,[6],-0.209 (inactive)
same,composite z-score,[7],0.326
same,composite z-score,[8],0.0974
same,composite z-score,[9],1.08
same,composite z-score,[10],0.21
same,composite z-score,[11],0.58
same,composite z-score,[12],0.852
same,composite z-score,[13],1.02
same,z-score,[14],-0.141 (inactive)
same,composite z-score,[15],0.977
same,composite z-score,[16],1.32
same,composite z-score,[17],0.623
same,composite z-score,[18],1.25
same,composite z-score,[19],0.117
same,composite z-score,[20],0.789
C[C@H]1NC(=O)C([C@@H](C)OCc2ccccc2)NC(=O)[C@@]23C(=O)N[C@@H](Cc4ccccc4)C2[C@H](C)[C@@]2(C)O[C@H]2C3/C=C/C/C=C\CNC1=O (stereo not given in full),composite z-score,[1],-0.242
same,z-score,[2],0.823 (inactive)
same,z-score,[3],-0.389 (inactive)
same,z-score,[4],1.06 (inactive)
same,composite z-score,[5],0.721
same,z-score,[6],0.147 (inactive)
same,composite z-score,[7],-0.192
same,composite z-score,[8],0.797
same,composite z-score,[9],0.0201
same,composite z-score,[10],-0.168
same,composite z-score,[11],0.0032
same,composite z-score,[12],-0.333
same,composite z-score,[13],-0.603
same,z-score,[14],0.219 (inactive)
same,composite z-score,[15],0.699
same,composite z-score,[16],-0.3
same,composite z-score,[17],0.281
same,composite z-score,[18],0.511
same,composite z-score,[19],0.722
same,composite z-score,[20],1.43
O=C1O[C@H](c2ccccc2)[C@H](c2ccccc2)N2[C@H]1[C@@H](C(=O)N1CCN(c3ncccn3)CC1)[C@]1(C(=O)Nc3ccccc31)[C@H]2c1ccc(O)cc1,composite z-score,[1],1.51
same,z-score,[2],1.92 (inactive)
same,z-score,[3],0.116 (inactive)
same,z-score,[4],3.6 (inactive)
same,composite z-score,[5],3.06
same,z-score,[6],0.913 (inactive)
same,composite z-score,[7],0.032
same,composite z-score,[8],0.0775
same,composite z-score,[9],0.305
same,composite z-score,[10],-0.0936
same,composite z-score,[11],0.612
same,composite z-score,[12],0.571
same,composite z-score,[13],0.544
same,z-score,[14],-0.117 (inactive)
same,composite z-score,[15],0.506
same,composite z-score,[16],0.799
same,composite z-score,[17],-0.149
same,composite z-score,[18],-0.0987
same,composite z-score,[19],0.165
same,composite z-score,[20],0.0112
COC(=O)c1ccc([C@H](NC(=O)c2ccccc2)[C@]2(C)C[C@H]2C2CCCCC2)cc1,composite z-score,[1],0.0232
same,z-score,[2],0.696 (inactive)
same,z-score,[3],1.52 (inactive)
same,z-score,[4],-1.23 (inactive)
same,composite z-score,[5],3.03
same,z-score,[6],-1.38 (inactive)
same,composite z-score,[7],0.223
same,composite z-score,[8],-0.178
same,composite z-score,[9],1.05
same,composite z-score,[10],-0.116
same,composite z-score,[11],0.135
same,composite z-score,[12],0.343
same,composite z-score,[13],1.24
same,z-score,[14],0.736 (inactive)
same,composite z-score,[15],0.225
same,composite z-score,[16],0.0377
same,composite z-score,[17],-0.133
same,composite z-score,[18],0.4
same,composite z-score,[19],-0.532
same,composite z-score,[20],0.795

# Reference: PubChem BioAssay
